# Data from PubChem BioAssay (NCATS).
# Results filed as inconclusive are left out. A number with no mark means an inactive call. Calls come from the whole dose curve. Starred links: 1 amine or outer side, 2 acyl side, 3 side chain; linkers in the order of their positions; H or OH if unused. Non-standard residues stand in square brackets, D forms with d. Residues, ends and D or L forms follow the SMILES beside them. ξ: configuration not given here. X4 = O=C(C1CC2(c3ccc(O)cc3)c3ccccc3NC2N1[*:1])[*:2]; ξW = NC(Cc1c[nH]c2ccccc12)C(=O)O; ξY = NC(Cc1ccc(O)cc1)C(=O)O
# Test: qHTS for inhibitors of Rabies Virus screened against the NCATS CANVASS Library (AID 1347402); note: 0% is about no effect
# Settings: Rabies virus infection cell assay; series mostly up to 45.9 µM; activity change, negative = inhibition: at the top concentration
row,Compound,"activity change, negative = inhibition"
1,O=C1c2c(O)cc(O)cc2O[C@@H](c2ccc(O)cc2)[C@@H]1c1c(O)cc(O)c2c(=O)cc(-c3ccc(O)c(O)c3)oc12,4.05%
2,Cc1occ2c1C(=O)c1c(cc(O)c(O)c1O)C2=O,-33.2%
3,CC1=CC[C@@]2(C[C@@H]1O)[C@@H](C(=O)O)CC[C@H]2C(C)C,-17.5%
4,CNc1ccc(Cl)cc1C(=O)OC[C@]1(C)[C@H]2CC[C@]3(C)[C@@H](C[C@@H](OC)[C@H](C)[C@H]3C3=C(O)C(=O)OC3O)[C@]2(C)CC[C@H]1O (stereo not given in full),-5.13%
5,C=C1/C=C\C(CCC)=C\c2csc(n2)C(C)NC(=O)C[C@@]2(CC(=O)O)CCC(=C)[C@H](C1)S2 (stereo not given in full),-15.5%
6,O=Cc1ccc2n1C[C@]1(OC2)O[C@H](CO)[C@@H](O)[C@@H]1O,-12.4%
7,Oc1ccc(/C=C2/c3cc(O)cc(O)c3C(c3ccc(O)cc3)[C@H]2c2cc(O)cc(O)c2)cc1 (stereo not given in full),-8.29%
8,C=C1[C@@]2(C)CC3C4(C)CCC(O)C(C)(C)C4CCC3(C)[C@]1(C(=O)OC)C(=O)C(C)(O)C2=O (stereo not given in full),-20.4%
9,COC(=O)c1cccc2oc(-c3cccc4oc(-c5c(C)cccc5O)nc34)nc12,-35.4%
10,C=C1[C@H]2CC[C@@]3(C=CC(=O)[C@@](C)(CCC(=O)Nc4c(O)ccc(C(=O)O)c4O)C3C2)[C@H]1O (stereo not given in full),-7.81%
11,COc1cc2ccc(=O)oc2c(O)c1O[C@@H]1O[C@H](CO)[C@@H](O)[C@H](O)[C@H]1O,7.6% [at 27.4 µM]
12,CCCCCCCCC[C@@H]1C[C@@H]2CC[C@H]3[C@@H](C(=O)OCCCCN=C(N)N)[C@@H](C)N=C(N1)N23,-28.8% [at 27.4 µM]
13,CC[C@H](C)[C@H](NC(=O)C(Cc1ccc(O)cc1)NC(=O)C(Cc1c[nH]c2ccccc12)NC(=O)[C@H](C)N)C(=O)N1C(C(=O)NC(Cc2ccc(O)cc2)C(=O)O)CC2(c3ccc(O)cc3)c3ccccc3NC12 (stereo not given in full) (H-A[ξW][ξY]I[X4][ξY]-OH),-8.41%
14,C[C@@H]1O[C@@H](Oc2c(-c3ccc(O)cc3)oc3cc(O)cc(O)c3c2=O)[C@H](O)[C@H](O)[C@H]1O,-2.11%
15,COC(=O)[C@@]1(C)CCC[C@]2(C)c3cc(OC)ccc3CC[C@@H]12,-0.556%
16,C=C[C@@]1(C)CC[C@@H]([C@H](C)C(=O)/C=C/C(C)C)O1,0.952%
17,C=C[C@](Cl)(CBr)CCC=C(C)C,-1.66%
18,C=C[C@@]1(C)CC[C@@H]([C@H](C)C(C)=O)O1,7.36%
19,O=C1CC(c2ccc(O)cc2)Oc2ccccc21 (stereo not given),-28.2%
20,COC12OC1(C13OC1(OC)C(=O)c1cc4cc(C)oc(=O)c4c(O)c1C3O)C(O)c1c(cc3cc(C)oc(=O)c3c1O)C2=O (stereo not given),-32.7%

row,Compound,"activity change, negative = inhibition"
1,COc1cc(O)c2c3c(c(O)cc(C)c13)C(=O)OC2,-1.84%
2,COc1ccc([C@@H]2c3cc(OC)c(OC)cc3C(=O)[C@H](C)C2C)cc1OC (stereo not given in full),-3.53% [at 9.14 µM]
3,C/C(=C\[C@H](C)C(=O)/C=C/CC1CC(=O)NC(=O)C1)[C@@H]1OC(=O)CCCC/C=C/[C@H](O)[C@@H](O)[C@@H]1C,-9.29%
4,CC[C@@H]1C[C@@]2(CC)OC(=O)[C@@]3(CC)[C@H](CC)[C@@H]1[C@@H]23,-2.6%
5,COC1C(C)OC(OCC23C[C@@H]4[C@H](C)CC[C@H]4C4(C=O)CC2C=C(C(C)C)C34C(=O)O)[C@@H](O)[C@H]1O (stereo not given in full),2.68%
6,C=C[C@@]1(C)CC[C@@H]([C@H](C)C(=O)/C=C/C(C)(C)O)O1,-16.7%
7,OCc1ccc2ocnc2c1,-6.39%
8,CO[C@H]1[C@@H](OC(=O)/C(C)=C\[C@@H]2O[C@@H]2[C@H]2O[C@H]2C)[C@H](O)[C@H](OCC23C[C@@H]4[C@H](C)CC[C@H]4C4(C=O)CC2C=C(C(C)C)C34C(=O)O)O[C@@H]1C (stereo not given in full),-16.9%
9,C[C@@H](O)[C@H]1OC(=O)C=C2[C@]3(C)[C@H]4[C@H](OC(=O)[C@@]4(C)[C@@H](O)[C@H]4O[C@H]43)[C@H]3O[C@@]231,6.7%
10,C=C1C[C@@]23C=CC(=O)[C@@](C)(CCC(=O)Nc4c(O)ccc(C(=O)O)c4O)C2C[C@@H]1C(O)C3 (stereo not given in full),6.85%
11,Oc1ccc(C2c3c(O)cc(O)cc3[C@@H]3C(c4ccc(O)cc4)c4c(O)cc(O)cc4[C@H]23)cc1 (stereo not given in full),-26.7%
12,COC(=O)[C@@]12Oc3cccc(O)c3C(O)=C1C(=O)C[C@H](C)[C@H]2O,3.52% [at 91 µM]
13,C[C@@H]1C(=O)[C@]23CC[C@H]1C[C@]21O[C@H]2C(C)(C)C=CC(=O)[C@@]23COC1=O,-23.8%
14,CCCCCCCCCCCCCCCC(=O)OC/C=C(\C)CCCC(C)CC(C)C(C)C (stereo not given),26.9%
15,C=C1CC[C@@H](O[C@H]2C[C@@](O)([C@H](C)NC(=O)c3[nH]c(C)c(Cl)c3Cl)[C@H](O)[C@@H](C)O2)[C@@H]2C=C[C@H](C)C(/C(O)=C3/C(=O)[C@H](C(C)C)N([C@@H]4O[C@H](C)[C@H](OC(N)=O)[C@H](OC(C)=O)[C@@H]4OC)C3=O)[C@@H]12 (stereo not given in full),-1.08%
16,COC(=O)[C@]1([C@H]2CCC(=O)O2)CC(=O)c2c(O)cc(C)cc2O1,-10.4%
17,CN1CC[C@]23c4ccccc4N[C@H]1[C@]21CCN(C)[C@H]3Nc2ccccc21,8.97%
18,O=Cc1ccc2n1C[C@@]1(C[C@H](O)[C@@H](CO)O1)OC2,4.33%
19,COc1cc(/C=C/C(=O)O)ccc1O,-5.38%
20,CC(C)=CCCC(C)(O)[C@H]1CC=C(C)C(O)C1 (stereo not given in full),0.373%
